Measured values published in the supplement of paper PMC8371130.
Where a name gives a salt, the structure may show the parent alone.

System: HL-1
Assay: relative cell viability (CellTiter-Glo) vs DMSO control (% of DMSO control); higher = more viable cells
Method in brief: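 HL-1 mouse atrial cardiomyocytes were plated in 384-well plates at 1000 cells per well together with compounds at 40, 200, 1000 or 5000 nM in 0.01% DMSO. One day later, cells went to a hypoxic workstation (1% O2) for 48 h, then were reoxygenated for 24 h in a normal incubator, or stayed in normoxia for the same time. Cell viability was read by CellTiter-Glo luminescence and normalised to vehicle-treated control cells.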

[1] = oxygen condition: hypoxia 48 h (1% O2) + reoxygenation 24 h, 40 nM
[2] = oxygen condition: hypoxia 48 h (1% O2) + reoxygenation 24 h, 200 nM
[3] = oxygen condition: hypoxia 48 h (1% O2) + reoxygenation 24 h, 1000 nM
[4] = oxygen condition: hypoxia 48 h (1% O2) + reoxygenation 24 h, 5000 nM
[5] = oxygen condition: normoxia 72 h, 40 nM
[6] = oxygen condition: normoxia 72 h, 200 nM
[7] = oxygen condition: normoxia 72 h, 1000 nM
[8] = oxygen condition: normoxia 72 h, 5000 nM

| Compound | relative cell viability [1] | relative cell viability [2] | relative cell viability [3] | relative cell viability [4] | relative cell viability [5] | relative cell viability [6] | relative cell viability [7] | relative cell viability [8] |
| --- | --- | --- | --- | --- | --- | --- | --- | --- |
| CCOC(=O)[C@H](CCc1ccccc1)N[C@H]1CCc2ccccc2N(CC(=O)O)C1=O [Benazepril hydrochloride] | 102 | 102 | 103 | 109 | 101 | 109 | 108 | 109 |
| CC(=O)Oc1ccc(C(c2ccc(OC(C)=O)cc2)c2ccccn2)cc1 [Bisacodyl] | 103 | 100 | 109 | 111 | 101 | 115 | 101 | 101 |
| CN1CCN(C2=Nc3ccccc3Oc3ccc(Cl)cc32)CC1 [Loxapine Succinate] | 100 | 103 | 105 | 116 | 103 | 111 | 102 | 125 |
| CC(C)NC[C@H](O)COc1ccc(CCOCC2CC2)cc1 [Levobetaxolol HCl] | 110 | 102 | 107 | 115 | 105 | 106 | 108 | 115 |
| CCOCC(O)COc1ccc(NC(=O)CC[S+](C)C)cc1 (stereo not given) [Suplatast tosylate] | 106 | 103 | 99.4 | 107 | 101 | 101 | 108 | 120 |
| COc1ccccc1OCC(O)COC(N)=O (stereo not given) [Methocarbamol] | 104 | 107 | 108 | 119 | 101 | 112 | 106 | 114 |
| Cc1c(N(C)C)c(=O)n(-c2ccccc2)n1C [Amidopyrine] | 107 | 111 | 109 | 114 | 107 | 105 | 110 | 118 |
| CS(=O)(=O)c1ccc(C2=C(c3ccccc3)C(=O)OC2)cc1 [Rofecoxib] | 104 | 97.5 | 103 | 107 | 105 | 94.4 | 107 | 109 |
| CCN1CCC[C@H]1CNC(=O)c1cc(S(N)(=O)=O)ccc1OC [Levosulpiride] | 98 | 107 | 105 | 116 | 107 | 108 | 108 | 116 |
| CN(C)CCN(Cc1ccccc1)c1ccccn1 [Tripelennamine HCl] | 97.8 | 87.6 | 88 | 103 | 93 | 91.8 | 94.1 | 105 |
| CN(C(=O)CN(CCO)CC(=O)N(C)C(C)(C)Cc1ccccc1)C(C)(C)Cc1ccccc1 [Oxethazaine] | 102 | 103 | 106 | 115 | 99.2 | 103 | 97.9 | 128 |
| N#Cc1ccc(C(c2ccc(C#N)cc2)n2cncn2)cc1 [Letrozole] | 103 | 105 | 109 | 104 | 107 | 110 | 105 | 110 |
| C[C@H](CCC(=O)O)[C@H]1CC[C@H]2[C@@H]3CC[C@@H]4C[C@H](O)CC[C@]4(C)[C@H]3CC[C@]12C [Lithocholic acid] | 108 | 108 | 108 | 113 | 102 | 113 | 105 | 108 |
| CC(C)(Sc1cc(C(C)(C)C)c(O)c(C(C)(C)C)c1)Sc1cc(C(C)(C)C)c(O)c(C(C)(C)C)c1 [Probucol] | 108 | 105 | 104 | 110 | 106 | 103 | 105 | 112 |
| C#C[C@]1(O)CC[C@H]2[C@@H]3CCc4cc(OC)ccc4[C@H]3CC[C@@]21C [Mestranol] | 101 | 106 | 101 | 101 | 99.9 | 97.3 | 103 | 85.7 |
| CC(=O)OCC(=O)[C@H]1CC[C@H]2[C@@H]3CCC4=CC(=O)CC[C@]4(C)[C@H]3CC[C@]12C [Deoxycorticosterone acetate] | 103 | 99.4 | 101 | 108 | 95.4 | 103 | 102 | 107 |
| CN(C)CCCN1c2ccccc2Sc2ccc(Cl)cc21 [Chlorpromazine] | 104 | 103 | 106 | 107 | 97.1 | 100 | 106 | 117 |
| O=C(O)C(=O)O.[NH-][C@@H]1CCCC[C@H]1[NH-].[Pt+2] [Oxaliplatin] | 99.8 | 102 | 109 | 114 | 97.4 | 107 | 105 | 122 |
| CC(C)c1c(C(=O)Nc2ccccc2)c(-c2ccccc2)c(-c2ccc(F)cc2)n1CC[C@@H](O)C[C@@H](O)CC(=O)O [Atorvastatin calcium] | 107 | 95.8 | 102 | 41.7 | 96.4 | 98.8 | 81.6 | 19.9 |
| CC(=O)O[C@H]1C[C@@H]2CC[C@@H]3[C@H](CC[C@@]4(C)[C@H]3C[C@H]([N+]3(C)CCCCC3)[C@@H]4OC(C)=O)[C@@]2(C)C[C@@H]1N1CCCCC1 [Vecuronium Bromide] | 112 | 118 | 114 | 119 | 112 | 115 | 122 | 124 |

| Compound | relative cell viability [1] | relative cell viability [2] | relative cell viability [3] | relative cell viability [4] | relative cell viability [5] | relative cell viability [6] | relative cell viability [7] | relative cell viability [8] |
| --- | --- | --- | --- | --- | --- | --- | --- | --- |
| C[C@]12CC[C@@H]3c4ccc(O)cc4CC[C@H]3[C@@H]1CC[C@@H]2O [Estradiol] | 105 | 98.2 | 100 | 94 | 101 | 103 | 100 | 100 |
| CC(=O)Oc1cc2c(s1)CCN(C(C(=O)C1CC1)c1ccccc1F)C2 (stereo not given) [Prasugrel] | 115 | 104 | 106 | 110 | 106 | 105 | 122 | 120 |
| CN1CCN2c3ccccc3Cc3ccccc3C2C1 (stereo not given) [Mianserin hydrochloride] | 74.7 | 97.7 | 84 | 107 | 63.6 | 92.5 | 98.1 | 111 |
| CCC[C@@H]1C[C@@H](C(=O)N[C@@H]([C@H]2O[C@H](SC)[C@H](O)[C@@H](O)[C@H]2O)[C@H](C)Cl)N(C)C1 [Clindamycin hydrochloride] | 98.5 | 93.8 | 91.3 | 102 | 102 | 98 | 100 | 86.2 |
| CC1CCc2cc(F)cc3c(=O)c(C(=O)O)cn1c23 (stereo not given) [Flumequine] | 104 | 98.4 | 117 | 108 | 106 | 120 | 104 | 98.2 |
| CCOc1nc2cccc(C(=O)O)c2n1Cc1ccc(-c2ccccc2-c2nnn[nH]2)cc1 [Candesartan] | 110 | 105 | 110 | 109 | 107 | 109 | 108 | 110 |
| COc1ccc2[nH]c([S+]([O-])Cc3ncc(C)c(OC)c3C)nc2c1 (stereo not given) [Omeprazole] | 101 | 99.7 | 107 | 110 | 104 | 103 | 103 | 105 |
| CNC(=C[N+](=O)[O-])NCCSCc1csc(CN(C)C)n1 [Nizatidine] | 108 | 104 | 106 | 95.7 | 115 | 104 | 106 | 85 |
| CCCSc1nc(N[C@@H]2C[C@H]2c2ccc(F)c(F)c2)c2nnn([C@@H]3C[C@H](OCCO)[C@@H](O)[C@H]3O)c2n1 [Ticagrelor] | 109 | 115 | 108 | 123 | 108 | 108 | 113 | 111 |
| O=C(NCCO[N+](=O)[O-])c1cccnc1 [Nicorandil] | 101 | 105 | 108 | 102 | 104 | 98.1 | 99.2 | 102 |
| NCCC(O)(P(=O)(O)O)P(=O)(O)O [Pamidronate Disodium] | 98.6 | 106 | 107 | 76.5 | 107 | 99.9 | 108 | 105 |
| O=NO [Sodium nitrite] | 109 | 110 | 116 | 122 | 109 | 116 | 107 | 114 |
| CN1CCC(=C2c3ccccc3CC(=O)c3sccc32)CC1 [Ketotifen fumarate] | 108 | 103 | 101 | 113 | 99.8 | 100 | 105 | 106 |
| C[C@H]1O[C@H](O[C@H]2[C@H](O)[C@@H](O)[C@@H](O[C@H]3[C@H](O)[C@@H](O)C(O)O[C@@H]3CO)O[C@@H]2CO)[C@H](O)[C@@H](O)[C@@H]1N[C@H]1C=C(CO)[C@@H](O)[C@H](O)[C@H]1O (stereo not given in full) [Acarbose] | 106 | 108 | 108 | 107 | 106 | 107 | 111 | 107 |
| C#CCN[C@@H]1CCc2ccccc21 [Rasagiline mesylate] | 94.8 | 96.7 | 98.2 | 102 | 93.3 | 92.9 | 99.4 | 108 |
| CCN1CCCC1CNC(=O)c1cc(S(=O)(=O)CC)c(N)cc1OC (stereo not given) [Amisulpride] | 103 | 104 | 111 | 108 | 104 | 107 | 119 | 111 |
| CCCC(=O)OCOC(=O)C1=C(C)NC(C)=C(C(=O)OC)C1c1cccc(Cl)c1Cl (stereo not given) [Cleviprex] | 106 | 90.5 | 93.1 | 98 | 91.9 | 91.8 | 96.5 | 96.4 |
| NS(=O)(=O)c1cc2c(cc1Cl)N=CNS2(=O)=O [Chlorothiazide] | 117 | 112 | 113 | 111 | 109 | 104 | 103 | 110 |
| Cn1c(=O)c2c(ncn2CC2OCCO2)n(C)c1=O [Doxofylline] | 101 | 111 | 122 | 113 | 108 | 111 | 113 | 122 |
| CNC(=O)CN(CCN(CCN(CC(=O)[O-])CC(=O)NC)CC(=O)[O-])CC(=O)[O-].[Gd+3] [Gadodiamide] | 98 | 104 | 98.5 | 106 | 103 | 98.8 | 107 | 112 |
